From PubChem BioAssay (EPA / NIEHS)
Records with an inconclusive call do not appear. The source made the active and inactive calls. Rule for the calls: active = hit-call score of the fitted dose curve at least 0.9, where 1 is the maximum; inconclusive = response in the unintended direction; inactive = score below 0.9.

Experiment: TOX21_p53_BLA_p2_viability: Viability Assessment in the Tox21 HCT-116 p53 Agonism Beta-lactamase Assay, Phase 2 (AID 2283591);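 note: compound exposure lasted 16 h at 37 °C; actives lower the ATP signal meaning cytotoxicity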
Excerpt: TOX21_p53_BLA_p2 is a cell-based, single-readout assay that uses HCT116, a human intestinal cell line, […] in a 1536-well plate.TOX21_p53_BLA_p2_viability is an assay readout measuring cellular ATP content and detected with CellTiter-Glo Luciferase-coupled ATP quantitation.TOX21_p53_BLA_p2_viability used a type of viability reporter where loss-of-signal activity can be used to understand changes in the cell viability. Furthermore, this assay endpoint can be referred to as a secondary readout, because this assay has produced multiple assay endpoints where this one serves a viability function. To generalize the intended target to other relatable targets, this assay endpoint is annotated to the cell cycle intended target family, where the subfamily is cytotoxicity.
Thawing Method: Place 14 mL of pre-warmed thaw medium into a 15 mL of conical tub. Remove the vial of cells to be thawed from liquid nitrogen and thaw rapidly by placing at 37C in a water bath with gentle agitation for 1-2 minutes. Decontaminate the vial by wiping with 70% ethanol before opening in a biological safety cabinet. Transfer the vial contents drop-wise into 14 mL of thaw medium in a sterile 15-mL conical tub. Centrifuge cells at 900 rpm for 4 minutes and resuspend in thaw medium. Transfer contents to the T75 tissue culture flask containing Thaw Medium and place flask in a humidified 37C/5% CO2 incubator. Switch to growth medium at first passage.Propagation Method: Aspirate medium, rinse once in DPBS, add 0.25% Trypsin/EDTA and swirl to coat the cell evenly. Add an equal volume of Growth Medium to inactivate Trypsin after 2-3 minutes incubation at 37C. Centrifuge cells at 900 rpm for 4 minutes and resuspend in growth medium. Cell should be passage or fed at least twice a week.Assay Protocol: Harvest cells from culture in growth medium and resuspend in assay medium. 2.2 Dispense 4000 cells/5 uL/well into 1536-well black/clear bottom plates using a Multidrop dispenser. After the cells were incubated at 37C for 5 hours, 23 nL of compounds dissolved in DMSO were transferred to the assay plate by a PinTool resulting in a 217-fold dilution. Incubate the plates for 16 hours at 37C, 5% CO2. Add 1 uL of 6X LiveBLAzer FRET B/G (CCF4-AM) Substrate Mixture to each well using a BioRAPTR dispenser and incubate the plates at room temperature for 2 hours. Measure fluorescence intensity at 460 and 530 nm emission and 405 nm excitation by an Envision detector. Data is expressed as the ratio of 460nm/530nm emissions. Add 4 uL of Cell-titer Glo to each well using BioRAPTR and incubate the plates at room temperature for […]. For cell viability readout that measures cytotoxicity, 4 ul/well of CellTiter-Glo reagent was added into the assay plates using a Flying Reagent Dispenser. After 30 min incubation at room temperature, the luminescence intensity in the plates was measured using a ViewLux plate reader.

SMILES | outcome | AC50
Cc1ccncc1 | inactive | –
CCNC(=S)NCC | inactive | –
O=S(=O)(O)c1cc(S(=O)(=O)O)c2c(N=Nc3ccccc3)c(O)ccc2c1 | inactive | –
CCCCOC(=O)C(C)OC(=O)CCC (stereo not given) | inactive | –
CC1COC(=O)O1 (stereo not given) | inactive | –
NC(N)=S | inactive | –
CC1(C)CC(N)CC(C)(CN)C1 (stereo not given) | inactive | –
CC(C)N1C(=O)c2ccccc2C1=O | inactive | –
Cc1cc(O)c2c(c1)C(=O)c1cc(O)cc(O)c1C2=O | inactive | –
C=CC(O)CCCCC (stereo not given) | inactive | –
O=C(O)c1ccco1 | inactive | –
[Na+] | inactive | –
Nc1ccn([C@H]2CC[C@@H](CO)O2)c(=O)n1 | inactive | –
CCO[Si](CC)(OCC)OCC | inactive | –
CCCCC(CC)COCCO (stereo not given) | inactive | –
CCCCCCOc1ccc(O)cc1 | – | 45.6 µM (active)
NC(=O)c1cnccn1 | inactive | –
CC1=CCC(=C(C)C)CC1 | inactive | –
CCCCCC1C(=O)CCC1CC(=O)OC (stereo not given) | inactive | –
CC(=O)Oc1c(C)c(C)c2c(c1C)CC[C@@](C)(CCC[C@H](C)CCC[C@H](C)CCCC(C)C)O2 | inactive | –

SMILES | outcome | AC50
Cc1cc(N)n(-c2ccccc2)n1 | inactive | –
CC12CCC(C1)C(C)(C)C2O (stereo not given) | inactive | –
CCOC(=O)CC1(C)OCC(C)O1 (stereo not given) | inactive | –
COC(=O)c1cccc(C(=O)OC)c1 | inactive | –
CC(=O)C1C(=O)C=C(C)OC1=O (stereo not given) | inactive | –
CC(=O)OC/C=C(C)/C=C/C=C(C)/C=C/C1=C(C)CCCC1(C)C | inactive | –
C=C1CC/C=C(\C)CC[C@@H]2[C@@H]1CC2(C)C | inactive | –
CC(=O)CCC=C(C)CCC=C(C)C | inactive | –
CN1CCc2cccc3c2[C@H]1Cc1ccc(O)c(O)c1-3 | inactive | –
CC(C)COC(=O)c1ccccc1 | inactive | –
Nc1ccc(O)c(N)c1 | inactive | –
CCCCOCCOCCO | inactive | –
CC(C)CCOC(=O)CC(C)C | inactive | –
CCCCCc1cccc(=O)o1 | inactive | –
CC/C=C\C#N | inactive | –
CCCCC1CCCCC(=O)O1 (stereo not given) | inactive | –
CC(C)(C)C1CCC(O)CC1 (stereo not given) | inactive | –
COC(=O)C(C)Oc1ccc(Oc2ncc(C(F)(F)F)cc2Cl)cc1 (stereo not given) | inactive | –
CC(=O)OC(C)(C)C1CC=C(C)CC1 (stereo not given) | inactive | –
CCCCCCOC(C)=O | inactive | –
